Assay outcomes from PubChem BioAssay.
PPC-1+TRAIL kill: PPC-1 cancer cell killing with TRAIL present | PPC-1 cells + TRAIL, ATPLite viability luminescence | cell killing (% activity), % at 4 µM or 5 µM | 0.41% of 220,000 active | AID 1443;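 active = cell killing above 50% in the first pass at 4 µM, then a duplicate retest at 5 µM averaging 50% or more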;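 note: plate controls were cells with TRAIL plus DMSO for no effect and medium-only wells lacking cells for full effect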
SENP8 block-1: inhibitors of human SENP8 protease. purified SENP8, Z-RLRGG-aminoluciferin cleavage, luminescence. inhibition, % at 10 µM. 1.2% of 330,000 active. AID 2540; in the data active = inhibition above about 50%
SENP6 block: SENP6 protease inhibition. 1.8% of 330,000 active. Q9GZR1. inhibition, % at 10 µM. Recombinant SENP6 catalytic domain, aminoluciferin luminescence. AID 2599;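 active = inhibition above about 50% at the single tested dose, limit read from the data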;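 note: plate controls were DMSO wells with enzyme for no effect and DMSO wells lacking enzyme for full effect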
Target sequence (Q9GZR1 628-1112 limits assumed): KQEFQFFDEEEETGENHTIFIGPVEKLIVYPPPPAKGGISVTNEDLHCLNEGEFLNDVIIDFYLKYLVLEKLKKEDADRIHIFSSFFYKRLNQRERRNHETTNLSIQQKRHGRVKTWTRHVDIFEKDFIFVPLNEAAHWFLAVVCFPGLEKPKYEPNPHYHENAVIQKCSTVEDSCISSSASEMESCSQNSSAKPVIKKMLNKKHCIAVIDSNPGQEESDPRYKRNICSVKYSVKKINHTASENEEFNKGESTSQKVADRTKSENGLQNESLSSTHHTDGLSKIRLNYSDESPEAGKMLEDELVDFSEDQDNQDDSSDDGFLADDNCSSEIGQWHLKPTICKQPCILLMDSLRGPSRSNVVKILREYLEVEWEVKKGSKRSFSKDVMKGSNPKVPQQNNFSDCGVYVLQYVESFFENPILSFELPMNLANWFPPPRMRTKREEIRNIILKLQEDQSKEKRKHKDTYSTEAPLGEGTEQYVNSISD
TRAIL sens C8: sensitizes caspase-8 expressing cells to TRAIL; NB7+C8 cells + TRAIL, ATPlite viability luminescence; inhibition (viability loss, TRAIL sensitization), % at 10 µM; 1% of 360,000 active;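 active = compounds causing at least 50% loss of cell viability in the single-dose screen, relative to plate controls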
SENP7 inh: blocks the human protease SENP7. inhibition, % at 5 µM. recombinant SENP7, Z-RLRGG-aminoluciferin luminescence, 40 min. AID 434973. 1.5% of 330,000 active;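 active = inhibition above about 50% at the single test dose, limit read from the data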;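 note: plate controls were DMSO with enzyme for no effect and no enzyme buffer wells for full effect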
SENP8 block-2: blocks human SENP8 cleavage of Nedd8 substrate | inhibition, % at 20 µM | Q96LD8 | 0.64% of 360,000 active | recombinant SENP8, Nedd8 substrate fluorescence; in the data active = inhibition mostly above about 40%, no sharp cut-off; inactive = mostly below about 27%
PPC1 cytotox: PPC-1 cell cytotoxicity; shares compounds with PPC-1+TRAIL kill; PPC-1 viability, ATPlite luminescence, overnight; cytotoxicity, % at 5 µM; 50% of 1,200 active; AID 1447;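 active = reconfirmed compounds whose average cytotoxicity reaches 50% or more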;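 note: 0% = DMSO-treated cells and 100% = wells holding medium but no cells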
SENP8 confirm: confirmation of human SENP8 protease inhibitors; Recombinant SENP8, Z-RLRGG-aminoluciferin luminescence, 60 min; shares compounds with SENP7 inh; 40% of 6,200 active; AID 488912; inhibition, % at 12.5 µM;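 active = mean inhibition across replicates above about 50%, limit read from the data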
SENP6 confirm: human SENP6 inhibition, confirmed; shares compounds with SENP7 inh; recombinant SENP6, Z-RLRGG-aminoluciferin luminescence; inhibition, % at 12.5 µM; 58% of 6,200 active; AID 488915
SENP7 confirm: human SENP7 inhibition, confirmed | shares compounds with SENP7 inh | recombinant SENP7, Z-RLRGG-aminoluciferin luminescence, 40 min | inhibition, % at 12.5 µM | 69% of 6,200 active
Casp3 select: selectivity test for SENP inhibitors: human caspase-3 inhibition | 60% of 6,200 active | purified caspase-3, Z-DEVD-aminoluciferin luminescence, 60 min | shares compounds with SENP7 inh | inhibition, % at 12.5 µM;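 active = mean inhibition above about 50%, limit read from the data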;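 note: plate controls were enzyme with DMSO for no effect and wells without caspase-3 for full effect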
SENP luc ctr: counter-screen for SENP inhibitors: luminescence interference. 39% of 6,200 active. shares compounds with SENP7 inh. AID 488919. Pre-incubated SENP8/Z-RLRGG-aminoluciferin, luciferase luminescence interference. inhibition, % at 12.5 µM;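 active = mean inhibition above about 50% when retested at one dose, limit read from the data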;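 note: plate controls were DMSO wells with completed reaction for no effect and substrate without enzyme for full effect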
Numbers without * were called inactive; i = inactive; . = no result shown. Shown are actives, neighbours in structure and some others; about 3% of the full set was active somewhere.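 Rule for the calls, unless noted: active = mean inhibition above about 50% in the one-dose retest (limit read from the data); inactive = the rest.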

SMILES	PPC-1+TRAIL kill	SENP8 block-1	SENP6 block	TRAIL sens C8	SENP7 inh	SENP8 block-2	PPC1 cytotox	SENP8 confirm	SENP6 confirm	SENP7 confirm	Casp3 select	SENP luc ctr
CC(C)c1ccc(NC(=O)Cn2nnc(C(=O)NCc3ccco3)c2N)cc1	.	-2	-29	10	5	5	.	.	.	.	.	.
CCOc1cc(C)c(S(=O)(=O)NCCCn2ccnc2)cc1C	.	2	-6	0	4	3	.	.	.	.	.	.
COCn1c(-c2ccc(OC)cc2)nc2ccccc21	34	26	59*	45	53*	-15	42	55*	53*	86*	81*	63*
CC1=C(C(=O)N2CCOCC2)CC(CC(=O)NCCCN(C)C)C(=O)N1Cc1ccc(F)cc1 (stereo not given)	.	.	.	6	.	22	.	.	.	.	.	.
Cn1ccsc1=NC(=O)c1ccc(Cl)cc1	11	0	-19	7	26	-53	.	.	.	.	.	.
Cc1ccc(/C=C/C(=O)c2ccc(N3CCOCC3)cc2)s1	80*	68*	81*	73*	35	-12	78*	-1	33	33	16	0
O=C(/C=C/Nc1ccc(F)cc1F)c1ccco1	90*	87*	87*	92*	90*	-168	89*	91*	97*	101*	96*	85*
CC(=O)Nc1ccc2c(c1)OCO2	-6	-1	-6	-4	-4	0	.	.	.	.	.	.
Cc1occc1C(=O)O/N=C(\N)c1ccccc1	57*	91*	94*	70*	93*	11	55*	94*	95*	102*	98*	94*
COc1cc2ccc(CC(N)=O)cc2cc1OC	.	.	.	-3	.	2	.	.	.	.	.	.
COc1ccc(-c2cc(=O)c3c(O)c(OC)c(O)cc3o2)cc1	64*	83*	84*	70*	87*	6	64*	90*	90*	99*	89*	55*
Cc1ccc(-c2nc3n(n2)Cc2ccccc2-3)cc1	75*	96*	97*	86*	99*	14	74*	80*	91*	103*	98*	68*
Cc1cccc(NC(=O)c2ccccn2)c1C	16	-2	33	-4	26	5	.	.	.	.	.	.
Cc1ccc(NC(=O)N2CCc3ccccc32)cc1C	55*	82*	90*	66*	92*	6	59*	91*	91*	99*	88*	81*
COc1ccc(C2CC(c3cccs3)=NN2C(=O)c2ccccc2)cc1OC (stereo not given)	.	9	9	2	0	5	.	.	.	.	.	.
Cc1ccc(-c2nc(-c3ccccc3)no2)c(Cl)c1	81*	97*	98*	87*	100*	-3	77*	96*	99*	102*	97*	83*
CCOC(=O)C1=C2N(C)c3ccccc3N2CCC1=O	3	-3	2	-4	-6	11	8	.	.	.	.	.
c1ccc(Oc2cc(-n3cccn3)ncn2)cc1	24	41	54*	26	46	5	.	3	33	75*	68*	14
COc1cccc(/C=N/NC(=S)Nc2cccc(C(=O)O)c2)c1O	37	95*	97*	87*	98*	-203	35	98*	99*	102*	97*	84*
O=C(N/N=C/c1ccc(OC(=O)c2cccc(F)c2)cc1)c1cccnc1	.	24	36	0	13	-2	.	.	.	.	.	.
O=C(CSCCN1C(=O)c2ccccc2C1=O)Nc1ccc2ccccc2c1	16	3	6	1	-1	27	.	.	.	.	.	.
O=C(/C=C/c1ccc(Br)cc1)NC(=O)c1ccccc1O	62*	78*	87*	63*	64*	-32	62*	-4	55*	79*	10	24
CCCCN1C(=O)C(NC(C)=O)c2cc(Br)ccc21 (stereo not given)	0	-6	6	10	0	10	-14	.	.	.	.	.
Fc1ccc(NC(=S)Nc2cccc3cnccc23)cc1	4	89*	98*	-2	77*	-100	-3	-1	17	2	-2	-3
Cc1ccc(Nc2nc(Oc3ccc(OCc4ccccc4)nn3)nc(N3CCOCC3)n2)cc1	16	2	2	29	-4	16	13	.	.	.	.	.
SMILES	PPC-1+TRAIL kill	SENP8 block-1	SENP6 block	TRAIL sens C8	SENP7 inh	SENP8 block-2	PPC1 cytotox	SENP8 confirm	SENP6 confirm	SENP7 confirm	Casp3 select	SENP luc ctr
CCC(C)NC(=O)[C@@H]1CSC2c3ccccc3C(=O)N21 (stereo not given in full)	.	-1	-20	-8	1	15	.	.	.	.	.	.
Cc1ccc(-n2nnc(-c3nccn3C)n2)cc1	55*	86*	84*	71*	87*	-10	53*	90*	90*	100*	97*	90*
Cc1ccc(OCc2nc3ccccc3[nH]2)cc1	49	61*	45	30	68*	4	43	52*	53*	78*	70*	61*
Cn1c(=O)c2cc(NC(=O)Cc3ccccc3F)ccc2n1Cc1ccc(Cl)cc1	.	.	.	-10	.	-498	.	.	.	.	.	.
Nc1ccc(-c2nc3ccc(N)cc3s2)cc1	82*	86*	95*	84*	95*	-432	80*	92*	92*	99*	93*	90*
Fc1ccc(-c2nnc(NC3=NCCCCC3)o2)cc1	66*	89*	91*	75*	98*	19	64*	11	95*	102*	98*	75*
Cc1ccc2nc(-c3ccccc3)cn2c1	90*	95*	99*	90*	99*	-404	88*	99*	100*	103*	99*	98*
c1ccc(-c2noc(-c3ccc4c(c3)OCO4)n2)nc1	87*	98*	98*	85*	-1	-26	88*	-26	97*	103*	98*	5
Cc1ccc2c(C)c(C(=O)NCCN3CCOC3=O)oc2c1C	.	-8	-14	0	11	12	.	.	.	.	.	.
COc1ccc2c(C)nc(Nc3nc(C)c(C)c(=O)[nH]3)nc2c1	-10	-1	-15	12	0	1	-12	.	.	.	.	.
CC(=O)Nc1ccc(NC(=O)C(C)OC(=O)c2cccs2)cc1 (stereo not given)	.	7	-12	-3	12	13	.	.	.	.	.	.
